Screening results deposited in PubChem by National Center for Advancing Translational Sciences (NCATS).
Compounds with a hit are over-represented: about 13% of the library has one in this group of screens.
Cycloheximide cs: Cycloheximide Counterscreen for Small Molecule Inhibitors of Shiga Toxin | cell reporter, cycloheximide protein synthesis inhibition counterscreen | max response, % | actives 12% (n = 300,000); in the data active means max response mostly above about 13%, no sharp cut-off; inactive means mostly below about 14%; further: read at 38.3 µM for the half of the compounds with a filed dose
LASV entry inh: qHTS for Inhibitors of binding or entry into cells for Lassa Virus. Lassa virus pseudotype entry inhibition, cell reporter. Potency, µM (doses to about 37.9 µM), usual class: inhibitors. actives 1.2% (n = 300,000); calls by dose curve; tested in HEK293 cells; further: nearly all actives have a fitted effect of over 50% in size
Marburg entry inh: qHTS for inhibitors of binding or entry into cells for Marburg Virus | Marburg virus pseudotyped entry inhibition, cell reporter | Potency, µM (highest dose often 37.8 µM), usual class: inhibitors | actives 1.8% (n = 300,000); calls by dose curve; tested in HEK293 cells
Shiga toxin inh: A qHTS for Small Molecule Inhibitors of Shiga Toxin | Vero cells, Shiga toxin protein synthesis inhibition reporter | inhibition, % at 38.7 µM | actives 9.2% (n = 290,000) | AID 2315, 2010; in the data active means inhibition mostly above about 28%, no sharp cut-off; inactive means mostly below about 43%
FMDV antiviral: High Throughput Screening for Foot and Mouth Disease Virus Antivirals. FMDV antiviral cell-based qHTS. Potency, µM (doses to about 57.9 µM), most hits filed as inhibitors. actives 1.2% (n = 410,000). AID 1159524, 2015; calls by dose curve; tested in HEK293T cells; further: read-out not given here; nearly all actives have a fitted effect of over 45% in size
HCV inh: qHTS Assay for Inhibitors of Hepatitis C Virus (HCV). Huh7.5.1 HCVcc-Cre infection, luciferase reporter, 44 h. Potency, µM (doses to about 41.8 µM), actives largely listed as inhibitors. actives 3.4% (n = 340,000). AID 651820, 2012; active means well fitted inhibition curve with a large enough effect; inconclusive means small, poorly fitted or top-dose-only effect, or another doubt; inactive means no such curve, though single readings can be large or run the other way
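After 44 h co-culture of compound, cells and HCVcc-Cre (~0.5 moi), substrate is added for 15 min at room temperature and luciferase measured over 15 sec. Cells were seeded at 1,000/well and pre-cultured 4 h.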
Hits are given with their value; – = inactive; ? = inconclusive; · = no result shown; ! = repeats disagree.

SMILES | Cycloheximide cs | LASV entry inh | Marburg entry inh | Shiga toxin inh | FMDV antiviral | HCV inh
N#Cc1ccccc1Sc1ccccc1C(=O)OCC(=O)NC12CC3CC(CC(C3)C1)C2 | – | ? | ? | – | ? | ?
COc1cc(-c2nc(-c3cccc(C)c3)no2)cc(OC)c1OC | 16 | – | – | 33 | · | –
CCOC(=O)C1C(c2cc(OC)c(O)c(OC)c2)NC(=S)NC1(O)C(F)(F)F (stereo not drawn) | – | – | ? | – | – | –
CC(=O)NCCC(=O)N1CCc2c([nH]c3ccccc23)C1c1cccc(Cl)c1 (stereo not drawn) | – | – | ? | – | – | –
O=C(N/N=C/C(Cl)=C/c1ccccc1)c1ccc2c(c1)OCO2 | · | · | · | · | – | ?
Nc1c(C(=O)NCc2ccco2)nnn1-c1ccccc1 | 42 | – | – | 71 | – | –
CC(C)(C)c1nnc2sc(SCC(=O)N3CCCCC3)nn2c1=O | · | – | ? | · | – | –
O=C(c1ccc(C(F)(F)F)cc1)C1CCCN(C(=O)CCc2ccncc2)C1 (stereo not drawn) | – | – | ? | – | ? | 11µM
CC1CN(C(=O)c2cc(S(=O)(=O)N(C)c3ccc(F)cc3)ccc2Cl)CC(C)O1 (stereo not drawn) | – | ? | ? | – | – | 10µM
COc1ccc(/C=C/c2cc(-c3ccc(C)cc3)o[n+]2C)cc1 | – | ? | ? | – | 2.8µM | ?
C=C(C)c1cccc(C(C)(C)NC(=O)Nc2cc(C)ccn2)c1 | 30 | ? | ? | 92 | ? | ?
CN(C)C(=O)c1cc(C(=O)c2ccccc2)c[nH]1 | 18.4 | ? | – | – | – | –
O=C(Nc1ccc(Cl)cn1)C1CCCN(c2ncnc3c2nc2n3CCCCC2)C1 (stereo not drawn) | – | · | · | – | – | ?
CCCCN(C)C(=S)Nc1ccc(Oc2ccccc2)cc1 | 21.8 | – | ? | – | – | –
Cn1nc(-c2ccc(N3CCCCC3)c(NC(=O)c3ccco3)c2)c2ccccc2c1=O | – | ? | ? | – | – | 7.1µM!
C/C(=N\Nc1ccc(F)cc1F)c1ccc(N2CCOCC2)cc1 | 24 | · | · | – | – | ?
CCC1CN(Cc2cccn2-c2ccccn2)Cc2cc(OC)ccc2O1 (stereo not drawn) | · | · | · | · | – | ·
COc1ccc(OC)c(NC(=O)NC2CCCCCCC2)c1 | – | · | · | – | – | –
Cc1cc(C(=O)Nc2nc3c(s2)CCCC3)no1 | 16.7 | ? | ? | – | – | –
COc1cc2[nH]c(=O)n(CCCCCC(=O)N3CCN(c4ccc(Cl)cc4)CC3)c(=O)c2cc1OC | · | – | – | · | 18µM | ·
O=C(NNC(=S)Nc1ccccc1Cl)c1ccccc1Br | 49.0 | ? | – | 74.5 | – | –
FC(F)(F)c1cnc(N2CCN(C(=S)NCc3ccccc3)CC2)c(Cl)c1 | – | ? | 12.6µM | – | – | –
O=C(COc1ccc2ccc(=O)oc2c1)NCCc1c[nH]c2ccc(F)cc12 | – | · | · | – | ? | –
C=CCN1C=CC(=C/C=C(/C#N)C(=O)OCC)C=C1 | 34.1 | ? | ? | – | – | ?
COc1ccc(-c2cc(C(=O)N/N=C/c3ccc4c(c3)OCO4)c3ccccc3n2)c(OC)c1 | – | 2.5µM | 4µM | – | – | ?
SMILES | Cycloheximide cs | LASV entry inh | Marburg entry inh | Shiga toxin inh | FMDV antiviral | HCV inh
Cc1cccc(C(=O)NC(=S)Nc2ccc(Cc3ccncc3)cc2)c1 | – | – | – | – | – | ?
CCC(=O)NC(=S)Nc1cccc(C(C)=O)c1 | – | – | – | – | – | –
CCOC(=O)c1sc(NC(=O)c2ccco2)nc1C | – | – | – | – | – | ?
CN(C)C/C=C/C(O)(c1ccccc1)c1ccccc1 | – | – | ? | – | – | –
CCS(=O)(=O)N1CCN(c2cnn(-c3ccccc3)c(=O)c2Cl)CC1 | – | – | – | – | – | –
Cc1cnc(C(=O)Nc2nccs2)cn1 | 63.6 | ? | – | 108.2 | – | –
O=C(Cn1nc(Cc2cccnc2)c2ccccc2c1=O)Nc1cc(F)ccc1F | – | · | · | – | – | –
